Out of some 2,100 compounds screened, about 770 (37%) were called active. The list shows a part of the results. A number with no mark means an inactive call.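 Rule for the calls: active = by-eye trace score of 1 for enhancers or -1 for inhibitors, so actives lie on both sides (some results past the limit were not filed as active); inactive = score 0, or 3 fluorescent, or 4 baseline rise.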

From PubChem BioAssay AID623911 (Vanderbilt High Throughput Screening Facility, 2012) come the findings set out here.

For the assay, the target named is G protein-activated inward rectifier potassium channel 2 (Homo sapiens) + G protein-activated inward rectifier potassium channel 1 (Homo sapiens) (UniProt P48051+P48549). The experiment in a line: GIRK1/2 thallium flux modulators, retest, confirmation, cell-based, HEK293 rmGlu8/hGIRK1/2, FluoZin-2 (AID 623911). The note with it: HEK293 rmGlu8/hGIRK1/2, thallium flux FluoZin-2; actives lie on both sides; glutamate co-added at its EC20 level.
Chain of G protein-activated inward rectifier potassium channel 2 (Homo sapiens) + G protein-activated inward rectifier potassium channel 1 (Homo sapiens) (P48051 whole entry, looked up): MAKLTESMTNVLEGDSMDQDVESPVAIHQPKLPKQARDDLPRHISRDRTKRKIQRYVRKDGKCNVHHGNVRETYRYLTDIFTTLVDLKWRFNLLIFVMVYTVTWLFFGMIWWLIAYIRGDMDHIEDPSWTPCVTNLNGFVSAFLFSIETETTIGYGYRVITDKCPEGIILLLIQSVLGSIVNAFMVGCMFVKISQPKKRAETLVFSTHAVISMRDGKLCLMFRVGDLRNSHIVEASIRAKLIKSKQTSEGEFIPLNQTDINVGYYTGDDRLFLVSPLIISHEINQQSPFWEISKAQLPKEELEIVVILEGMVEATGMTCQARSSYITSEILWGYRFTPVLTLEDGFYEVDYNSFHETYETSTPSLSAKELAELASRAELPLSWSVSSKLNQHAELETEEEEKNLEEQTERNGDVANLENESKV
Chain of G protein-activated inward rectifier potassium channel 2 (Homo sapiens) + G protein-activated inward rectifier potassium channel 1 (Homo sapiens) (P48549 whole entry, looked up): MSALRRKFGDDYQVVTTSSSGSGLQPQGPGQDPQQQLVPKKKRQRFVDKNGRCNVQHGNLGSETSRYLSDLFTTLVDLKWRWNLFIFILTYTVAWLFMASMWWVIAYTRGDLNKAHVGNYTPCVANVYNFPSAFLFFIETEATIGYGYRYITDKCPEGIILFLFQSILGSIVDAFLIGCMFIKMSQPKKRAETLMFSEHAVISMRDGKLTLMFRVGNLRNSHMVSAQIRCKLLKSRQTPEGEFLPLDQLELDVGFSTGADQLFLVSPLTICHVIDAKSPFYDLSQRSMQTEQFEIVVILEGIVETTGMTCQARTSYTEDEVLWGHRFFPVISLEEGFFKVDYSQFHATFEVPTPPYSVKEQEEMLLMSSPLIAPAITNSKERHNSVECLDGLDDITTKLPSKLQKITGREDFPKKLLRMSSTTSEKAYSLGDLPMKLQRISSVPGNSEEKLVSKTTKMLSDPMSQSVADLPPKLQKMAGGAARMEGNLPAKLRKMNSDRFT
For `COc1ccc2occ(C(=O)c3ccc(N=C(C)N(C)C)cc3)c2c1`, the manual score was -1 (active).
Next, `CC1(C)NC(=O)NC2(C)NC(=O)NC(C)(C)C12` (configuration not stated): 0.
For `CC(C)n1c(CCC(=O)O)ccc1-c1ccccc1` the value was 0; for `CCOc1ccc2nc(/N=C/c3c(C)[nH]n(-c4ccccc4)c3=O)sc2c1`, 1 (active).
For `CCOc1ccccc1NC(=O)CSc1nnc(-c2ccccn2)n1Cc1ccco1` the value was 0.
In the case of `CCOC(=O)c1ccccc1Nc1cn(C(C)=O)c2ccccc12`, the manual score was -0.5.
For the compound `O=C(COc1ccccc1)NC(=S)Nc1ccc2c(c1)Cc1ccccc1-2`, the manual score was 0.
As for `CCOC(=O)C1=C(C)NC2=C(C(=O)C(C(=O)OCC)C(c3cccc(OC)c3)C2)C1c1ccccn1` (configuration not stated), the manual score is 0.
Next, `CC(C)CNC(=S)Nc1ccc(Oc2ccccc2)cc1`: 1 (active); `COc1cc(OC)cc(C(=O)NC(=S)N2CCN(c3ccc(C(F)(F)F)cc3[N+](=O)[O-])CC2)c1`: 1 (active); `CC1CCN(c2ccccc2NC(=S)NC(=O)c2cccs2)CC1`: 0.
Next, `CC(=O)Nc1ccc(NC(=O)CSc2nccn2Cc2ccccc2)cc1`: 0.
Next, `COc1cccc(C(=O)NC(=S)Nc2ccc([N+](=O)[O-])cc2C)c1`: 0; `Cc1ccccc1C(=O)NC(=S)Nc1sc2c(c1C#N)CCCC2`: 0; `O=C(NC(=Nc1ccccc1)N1CCOCC1)Nc1ccccc1`: 1 (active).
As to `O=C1OCCC1Sc1nc2cc(Cl)ccc2n1Cc1ccccc1` (configuration not stated), the manual score is 0.
Next, `O=C(CCCc1nc(-c2ccc(Cl)cc2)no1)N1CCOCC1`: 0; `N#Cc1ccsc1NC(=O)CN1CCN(c2ccc(O)cc2)CC1`: 0; `Cc1cc(C)c2nc(SC(C)C(=O)NCC(=O)Nc3ccc(F)c(F)c3F)cc(C)c2c1` (configuration not stated): 0.
As to `O=C(NC(=S)N1CCN(Cc2ccc3c(c2)OCO3)CC1)c1cccc(Br)c1`, the manual score is 1 (active).
`Cc1cccc(NC(=S)NC(=O)c2cc(-c3ccccc3)nc3ccccc23)c1`: the manual score was 0.
`COc1ccc(C/C(C)=N/NC(=S)Nc2ccccc2)cc1`: the manual score is 0.
Consider `COc1ccccc1Nc1ccc(Nc2ccccc2OC)nn1`, for which the manual score was 1 (active).
For `O=C(NC(=S)Nc1ccccc1N1CCOCC1)c1cccs1` the value was 0; for `O=C1NC(=S)SC1=C1CCCCCC1`, 1 (active).
`Cc1conc1NC(c1cccs1)c1ccc2cccnc2c1O` (configuration not stated): the manual score was 0.
For `CC(=O)c1c(C)[nH]c(C(=O)COc2cc(C)cc(C)c2)c1C` the value was 0; for `O=C(Nc1nnc(-c2ccccc2Cl)o1)c1nc2ccccc2s1`, 1 (active).
Next, `Cc1cc(C(F)(F)F)c2c(=O)[nH]c(=O)n(Cc3ccccc3)c2n1`: 0; `CCCCCCCC1CC(CSC(=N)N)OC1=O` (configuration not stated): -1 (active); `CC(=O)c1cccc(NC(=O)C2CCCN2S(=O)(=O)c2cccc3cccnc23)c1` (configuration not stated): 0.
For `Cc1ccc(N=Nc2ccc(O)c3ncccc23)cc1` the value was 0.
As to `NS(=O)(=O)c1ccc(S(=O)(=O)N2CCCC2)cc1`, the manual score is 0.
For `CCN(CC)c1ccc(C(=O)NC(=S)N2CCN(Cc3ccc4c(c3)OCO4)CC2)cc1` the value was 0.
For `C/C(=N\NC(=O)c1cccc(F)c1)c1ccc(Br)s1` the value was 1 (active).
For `COC(=O)c1ccc(NC(=S)NC(=O)c2c(Cl)cnn2C)cc1` the value was 1 (active); for `CC(C)N=c1scc(-c2cccs2)n1/N=C/c1ccc(O)c(O)c1O`, 0.
Consider `CCCC(=O)Nc1ccc(NC(=O)C23CC4CC(CC(C4)C2)C3)cn1`, for which the manual score was 0.
For `Cn1c(=O)c2c(nc(-n3ccnc3)n2Cc2ccccc2)n(C)c1=O`, the manual score was 0.
For `CCCN(CC1CC1)C(=S)Nc1ccc(Oc2ccccc2)cc1` the value was 1 (active); for `O=C(Nc1ccccc1-c1nnn(CC(=O)N2CCc3ccccc3C2)n1)C1CCC1`, 0.
Take `Cc1[nH]n(-c2ccc(Cl)cc2)c(=O)c1/C=N/c1nnc(-c2ccccc2)s1`: the manual score is 1 (active).
Next, `CCOC(=O)C(CCCCOc1cccc(CC)c1)C(=O)OCC`: 0; `S=c1[nH]nc(-c2ccc(Br)o2)n1Cc1ccccc1`: 1 (active); `COc1ccccc1C(=O)N1c2ccccc2Sc2ccccc21`: -1 (active).
In the case of `COc1ccc(Nc2nc(C)cc(C)c2C#N)cc1OC`, the manual score was 0.
Next, `COCCN(C(=O)Cc1cccs1)C(C(=O)NCc1ccc(OC)cc1)c1ccccc1` (configuration not stated): 0.
Next, `CCOc1ccc(C(=O)CN2CCN(S(=O)(=O)c3ccc(Br)cc3)CC2)cc1`: 0; `CCOc1cc2[nH]c(=S)n(C(C)C)c(=O)c2cc1OCC`: 1 (active).
For `COc1cccc(N(CC(=O)NCc2cccnc2)S(C)(=O)=O)c1` the value was 0; for `O=[n+]1c2c(n([O-])c3cc(F)c(N4CCCC4)cc31)CCCC2`, 3; for `N#CC1=C(N)Oc2n[nH]c(-c3cccs3)c2C1c1ccoc1` (configuration not stated), 0.
For `CC(Cc1cccs1)NC(=O)Nc1ccc(Cl)cc1` (configuration not stated), the manual score is 0.5.
Next, `O=C(NC(=S)N1CCN(Cc2ccccc2)CC1)c1ccccc1`: 1 (active); `COc1cc(OC)c2nc(C)c3c(c2c1)N(c1ccc(O)cc1)CC3`: -1 (active).
Next, `COc1ccccc1/C=C/C=N\N1CCN(Cc2ccccc2Cl)CC1`: 0; `Cc1ccc(NC2CC(=O)N(CCc3ccccc3)C2=O)cc1` (configuration not stated): 0.
`O=C(Nc1nnc(-c2ccc3c(c2)CCCC3)o1)c1ccccc1Cl`: the manual score is 1 (active).
For `Oc1ccccc1CNc1ccc(Br)cn1` the value was 0; for `CCn1c(SCC(N)=O)nc2sc3c(c2c1=O)CCCC3`, 1 (active).
On to `CCC(/C=N/NC(=O)C1COc2ccccc2O1)CC` (configuration not stated), for which the manual score was 1 (active).
Next, `CCC(C)NC(=O)CSc1nc2ccccc2c(=O)n1Cc1ccc(OC)cc1` (configuration not stated): 0; `O=C(/C=C/c1cccs1)NC(=S)NNC(=O)Cc1cccs1`: 0; `c1cn(CC2(Cn3ccnc3)COC2)cn1`: 0.
Next, `Cc1cccc(NC(=S)NC(=O)c2cccs2)n1`: 1 (active); `CCOc1ccc(-c2nnc(NC(=O)CCCOc3cccc(C)c3)o2)cc1`: 0.
For `C/C(=N\NC(=S)NC(C)C)c1ccc(Cl)s1` the value was 1 (active).
